Screens (PubChem)
An excerpt weighted towards active compounds, which were near 5.4% of everything screened.
CSC inhib: cancer stem cell inhibition. cancer stem cell-like cells viability, luminescence. inhibition, % at 7.5 µM. hit rate 1.1% among 300,000. AID 2717; in the data active = inhibition above about 75%; tested in HMLE shEcad cells
Calb FLC: C. albicans growth modulation with fluconazole | growth inhibition, % (concentration not given with the values) | hit rate 0.57% among 300,000 | C. albicans CaCi-2 (fluconazole-resistant clinical isolate) + fluconazole, Alamar Blue growth, 48 h | AID 1979;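 active = growth inhibition above about 58% in most replicates, limit read from the data, passing the limit was not always enough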;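 note: all wells also contain fluconazole at 8 µg/ml as a sub-toxic cotreatment; 0% = median of DMSO wells and 100% = median of geldanamycin control wells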
Beta apoptosis: beta cell apoptosis inhibition | protection from apoptosis, % (test concentration not listed) | AID 435005 | hit rate 0.8% among 300,000 | INS-1E cytokine-induced death, ATP luminescence, 48 h; percent of positive-control rescue, neutral wells zero;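 active = Every replicate reaches about 75%, or at least half do and their mean reaches it too, limit read from the data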;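 note: 0% = cytokine-treated negative control wells and 100% = positive control rescue; higher means more ATP so stronger rescue from cytokine killing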
SKKanGAS inh: SKKanGAS growth inhibition | inhibition, % at 7.5 µM | S. pyogenes SKKanGAS, kanamycin growth, BacTiter-Glo, 6 h | hit rate 1.3% among 300,000;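 active = mean replicate score, as percent of positive control median, at least 50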;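 note: strain carries kanamycin resistance gene driven by streptokinase promoter and grows in 40 µg/ml kanamycin; loss of luminescence reflects streptokinase promoter inhibition or plain growth inhibition; 0% = median of DMSO wells and 100% = positive control at its reference dose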
MPTP inh: inhibitors of mitochondrial permeability transition pore | hit rate 1.4% among 360,000 | isolated mouse mitochondria, Ca2+ swelling absorbance, 30 min | inhibition, % at 10 µM;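 active = inhibition of 50% or more, scaled per plate between neutral and stimulator controls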;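 note: 0% = DMSO wells given calcium and 100% = 1 mM EGTA wells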
Mdm2-MdmX inh: human Mdm2/MdmX binding inhibition | SaOS-2 split-luciferase Mdm2/MdmX complementation, luminescence | inhibition, % at 8 µM | hit rate 3% among 330,000;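 active = inhibition of at least 50% at 8 µM in the primary screen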
Target sequence (O15151 whole entry, looked up): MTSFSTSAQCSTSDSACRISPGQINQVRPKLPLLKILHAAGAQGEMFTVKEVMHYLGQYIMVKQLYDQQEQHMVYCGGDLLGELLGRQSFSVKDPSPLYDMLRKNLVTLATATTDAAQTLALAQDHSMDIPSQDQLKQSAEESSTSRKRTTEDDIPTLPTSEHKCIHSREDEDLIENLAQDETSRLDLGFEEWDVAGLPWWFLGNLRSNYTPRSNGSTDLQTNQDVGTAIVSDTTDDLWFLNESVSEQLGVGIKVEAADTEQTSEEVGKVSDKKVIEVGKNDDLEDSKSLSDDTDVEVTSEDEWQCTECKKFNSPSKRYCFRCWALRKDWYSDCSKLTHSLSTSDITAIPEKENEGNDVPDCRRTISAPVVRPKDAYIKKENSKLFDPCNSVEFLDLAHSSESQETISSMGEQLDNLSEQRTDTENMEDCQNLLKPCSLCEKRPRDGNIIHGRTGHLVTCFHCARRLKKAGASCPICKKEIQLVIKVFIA
Target sequence (Q00987 whole entry, looked up): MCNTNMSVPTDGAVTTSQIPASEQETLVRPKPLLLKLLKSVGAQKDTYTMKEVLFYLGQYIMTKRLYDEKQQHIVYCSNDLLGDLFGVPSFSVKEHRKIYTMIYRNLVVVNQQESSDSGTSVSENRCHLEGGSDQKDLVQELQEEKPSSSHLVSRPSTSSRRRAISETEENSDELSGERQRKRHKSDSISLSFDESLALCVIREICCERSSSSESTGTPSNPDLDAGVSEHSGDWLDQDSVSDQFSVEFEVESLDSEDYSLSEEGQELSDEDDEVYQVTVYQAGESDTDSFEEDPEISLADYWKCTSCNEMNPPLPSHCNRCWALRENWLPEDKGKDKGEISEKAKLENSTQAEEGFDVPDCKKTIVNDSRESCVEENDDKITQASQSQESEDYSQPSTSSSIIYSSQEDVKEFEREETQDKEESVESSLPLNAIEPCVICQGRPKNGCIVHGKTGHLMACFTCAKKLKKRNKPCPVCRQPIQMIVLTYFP
Mdm2 MdmX conf: human Mdm2/MdmX binding inhibition, confirmed; shares compounds with Mdm2-MdmX inh; luminescent assay; inhibition, % at 8 µM; hit rate 55% among 10,000; AID 489028; in the data active = inhibition above about 40%
Full FLuc ctr: full-length luciferase inhibition in Mdm2/MdmX counter-screen | shares compounds with Mdm2-MdmX inh | SaOS-2 full-length luciferase counterscreen, luminescence | inhibition, % at 8 µM | hit rate 77% among 6,200;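 active = mean inhibition at 8 µM reaching about 37%, which flags the compound as non-specific, limit read from the data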;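 note: p53-null SaOS-2 cells with luciferase driven by a doxycycline-inducible promoter; compound on cells about two nights before reading with doxycycline added after day one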
* hit, by the source's call; / = no result given.

SMILES | CSC inhib | Calb FLC | Beta apoptosis | SKKanGAS inh | MPTP inh | Mdm2-MdmX inh | Mdm2 MdmX conf | Full FLuc ctr
CCN(CC)S(=O)(=O)c1ccc(N2CCOCC2)c(NC(=O)c2[nH]c(C)c(C(C)=O)c2C)c1 | -14.3 | / | 0.0 | / | -0.7 | 82.7* | 40.9* | 67.6*
N#C/C(=C\c1ccccc1)C(=O)N1CCC(C(N)=O)CC1 | / | -8.3 | -1.7 | 5.6 | 1.0 | 4.4 | / | /
CC1(C)CC(=O)C2=C(C1)N1C(=C(C#N)C2c2ccc(Cl)cc2)N=C(N)c2ccccc21 (stereo unspecified) | 23.4 | 64.2 | -3.8 | 23.8 | 0.7 | 55.5* | -0.4 | /
COC(=O)Nc1nc(C)c(C(=O)c2ccccc2)s1 | -2.0 | 21.5 | 8.0 | 3.8 | -7.4 | 28.5 | / | /
Cc1ccc(N(Cc2ccc(C(=O)Nc3c(C)n(C)n(-c4ccccc4)c3=O)cc2)S(C)(=O)=O)cc1C | 1.1 | 3.7 | -0.1 | 6.7 | 1.8 | -4.7 | / | /
Cc1ccc(-c2nn(-c3ccccc3)c3[nH]c(=O)c(CNCc4ccccc4)cc23)cc1 | 52.8 | 7.3 | -1.0 | 32.9 | 5.0 | 52.4* | 11.8 | /
CCc1c(C)sc(NC(=S)N2CCN(C(=O)C3CCCO3)CC2)c1C(=O)OC (stereo unspecified) | 6.1 | 7.1 | -1.1 | 8.1 | 0.1 | 7.5 | / | /
CCN(CC)CCCCN1c2ccccc2Sc2ccccc21 | -6.5 | 9.3 | 0.1 | 3.9 | -2.2 | 59.3* | 16.5 | /
CC[n+]1c(/C=C/c2ccc(OC)c(OC)c2)ccc2ccccc21 | -1.8 | -3.0 | -5.4 | 0.1 | 0.4 | -52.6 | / | /
CCC/C(C#Cc1ccc(N(C)C)cc1)=C1/c2ccccc2C(=O)N1c1ccccc1 | 42.3 | / | 47.5 | / | 1.0 | 50.6* | 7.8 | /
Cc1ccc(N=c2oc3cc(O)ccc3cc2C(N)=O)cc1 | 33.9 | 0.0 | 4.5 | 18.1 | 23.5 | 83.7* | 53.2* | 17.2
COc1ccc(OC)c(Nc2nc(N)nc(CCl)n2)c1 | -3.5 | -5.5 | -5.6 | -0.3 | 1.4 | 81.6* | 84.0* | 40.7*
COc1ccc(Cl)cc1NC(=O)CN(C)C(=O)c1cc2c(F)cccc2s1 | 47.1 | / | 11.3 | / | 0.2 | 40.4 | / | /
Cc1c(Cl)cccc1NS(=O)(=O)c1ccccc1 | / | / | / | / | 0.3 | / | / | /
COc1cc(CN2CCN(C(c3ccccc3)c3ccccc3)CC2)cc(OC)c1OC | 1.7 | -2.0 | 12.0 | 1.2 | -0.4 | 16.1 | / | /
COc1c(F)cc2[nH]c3c(c2c1F)CCNC3=O | 0.4 | -4.8 | -4.9 | -6.2 | -2.7 | 27.6 | / | /
C=C1C(=O)O[C@H]2C[C@H]1[C@@H](OC(C)=O)C/C(C)=C/CC/C(C)=C\CC[C@]2(C)O | / | / | / | / | -0.9 | / | / | /
CCN(C(=O)COC(=O)/C=C/c1cccc([N+](=O)[O-])c1)c1c(N)n(Cc2ccccc2)c(=O)[nH]c1=O | 7.6 | / | 1.5 | / | -1.3 | 9.2 | / | /
CCNc1nc(NC(C)CC)nc(Oc2ccc(OCC)nn2)n1 (stereo unspecified) | 7.3 | 8.8 | 2.8 | 3.9 | 1.6 | 54.2* | 3.8 | /
Cc1cccc2c1Sc1ccc(Cl)cc1CC2N1CCNCC1 (stereo unspecified) | 101.6* | 67.1 | / | 14.0 | / | 100.2* | 38.9 | 46.4*
CCOC(=O)N1CCN(S(=O)(=O)c2ccc(C(=O)Nc3nc4c(s3)CC(C)CC4)cc2)CC1 (stereo unspecified) | -8.0 | 3.3 | 37.6 | -0.6 | 0.8 | 77.6* | 20.8 | /
CCn1c(=O)cc(SCC(=O)NCc2ccc(C)o2)c2ccccc21 | / | 2.3 | -17.0 | -2.1 | 0.9 | 59.6* | 36.8 | /
CCS(=O)CCSc1nc2ccccc2s1 (stereo unspecified) | -6.3 | 1.0 | / | -1.3 | -1.4 | 12.1 | / | /
O=C(Nc1nnc(SCc2ccc(F)cc2)s1)c1ccccn1 | / | 103.1* | / | 62.6* | -3.0 | 82.1* | 69.2* | 41.1*
Cc1c(NC(=O)Cn2nc(C(F)(F)F)c3c2CCCC3)c(=O)n(-c2ccccc2)n1C | -9.0 | 1.3 | -4.4 | -1.0 | -0.9 | 21.0 | / | /
Cn1nnnc1Sc1ncnc2scc(-c3ccc(-c4ccccc4)cc3)c12 | / | / | -4.0 | / | 1.4 | 100.5* | 22.6 | /
